Screening results (PubChem)
TexasRed fluor – counter-screen for TRb-SRC2 inhibitors: fluorescence interference; TRb/SRC2 Texas Red total fluorescence interference; Potency, µM (top dose mostly 106 µM), for the others: top-dose fluorescence change, negative = quenching; 280,000 compounds, 0.29% hits; AID 1479; active = well fitted curve in either direction with a large enough effect; inconclusive = small, poorly fitted or top-dose-only effect; note: potency is the fitted concentration of half-maximal effect
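Human TRβ ligand-binding domain (0.6 uM) and Texas Red SRC2 peptide (20 nM) in Tris buffer with 1 uM T3 and 5% DMSO were incubated with pinned compound for 5 hr at ambient temperature. Total fluorescence was computed as S + 2P (555/632 nm).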
Tau fibril FP – inhibitors of human tau fibril formation; 280,000 compounds, 0.39% hits; P10636; Potency, µM (titrated, usually from 57.7 µM), for inactives: at the highest dose activity, negative = inhibition, actives largely listed as inhibitors; K18 P301L tau heparin fibrillization, Alexa594 FP, 6 h; note: potency is the fitted concentration of half-maximal effect; nearly all actives have a fitted effect of over 55% in size
Target sequence (P10636 561-689 P618L limits assumed): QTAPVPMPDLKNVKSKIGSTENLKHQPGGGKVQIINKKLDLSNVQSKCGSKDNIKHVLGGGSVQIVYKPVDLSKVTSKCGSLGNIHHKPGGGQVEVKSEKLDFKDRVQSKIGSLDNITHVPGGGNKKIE
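Recombinant K18 P301L […], labeled with Alexa 594 at 0.24 uM over 15 uM unlabeled; heparin inducer 20 uM final; 37 C, 6 hr; FP endpoint.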
Tau ThT inhib – tau fibrillization inhibition (ThT binding) | P10636 | AID 1460 | recombinant tau K18 P301L, heparin-induced fibrillization, ThT fluorescence | Potency, µM (titrated, usually from 57.4 µM), without a hit: at the highest dose activity, negative = inhibition, usual class: inhibitors | 270,000 compounds, 2.1% hits; note: potency is the fitted concentration of half-maximal effect; nearly all actives have a fitted effect of over 55% in size
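Heparin-induced fibrillization of the P301L-mutant K18 repeat-domain fragment of human tau was followed by ThT binding in quantitative high-throughput format.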
PNC assembly inh – perinucleolar compartment assembly inhibition; 140,000 compounds, 3.1% hits; activity change (PNC), negative = inhibition, % at 10 µM; AID 2417; PC3M PTB-GFP, PNC prevalence imaging, 16 h; active compounds read low;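 active = readout at or below -70, meaning at least 70% loss of cells showing the perinucleolar compartment, a nuclear body marking cancer cells; inconclusive = readout between -30 and a set limit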;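 note: plate controls were DMSO wells for no effect and camptothecin positive control wells for full effect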
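Read-out is percentage of cells bearing a perinucleolar compartment, from automated 20x imaging of fixed, Hoechst-stained PC3M PTB-GFP cells. Cells were seeded 4 h, then exposed 16 h to compound (23 nl of library stock) in duplicate plates.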
TRb-SRC2 inh – inhibitors of human thyroid hormone receptor beta-SRC2 interaction; TRbeta-SRC2 peptide binding, fluorescence polarization; receptor liganded with 1 µM T3; AID 1469; Potency, µM (series often up to 106 µM), without a hit: at the highest dose activity change, negative = inhibition, most hits filed as inhibitors; 280,000 compounds, 0.065% hits;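 note: potency is the fitted concentration of half-maximal effect; plate controls were bound peptide for no effect and peptide without receptor for full effect; nearly all actives have a fitted effect of over 50% in size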
Target sequence (P10828 whole entry, looked up): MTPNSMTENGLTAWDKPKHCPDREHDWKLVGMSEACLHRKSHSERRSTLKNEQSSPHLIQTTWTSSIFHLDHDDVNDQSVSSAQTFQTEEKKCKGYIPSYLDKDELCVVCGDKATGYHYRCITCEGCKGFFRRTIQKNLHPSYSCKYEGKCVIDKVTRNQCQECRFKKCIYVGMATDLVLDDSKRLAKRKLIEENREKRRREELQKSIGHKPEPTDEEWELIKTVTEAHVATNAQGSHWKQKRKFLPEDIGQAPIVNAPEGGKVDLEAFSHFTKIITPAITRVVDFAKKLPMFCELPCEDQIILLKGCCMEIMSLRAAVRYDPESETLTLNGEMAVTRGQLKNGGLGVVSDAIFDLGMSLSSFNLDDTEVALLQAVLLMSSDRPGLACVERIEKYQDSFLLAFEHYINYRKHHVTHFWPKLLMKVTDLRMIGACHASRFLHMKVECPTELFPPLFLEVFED
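Assay buffer: 20 mM Tris-HCl, 100 mM NaCl, 10% glycerol, 1 mM EDTA, 0.01% NP-40, 1 mM DTT, 1 uM T3, 5% DMSO; TRb LBD 0.6 uM, Texas Red SRC2 20 nM; FP after 5 hr.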
Tau fluor cs – counter-screen for tau fibril formation inhibitors; tau K18 P301L Alexa594 fluorescence, heparin fibrillization; Potency, µM (doses to about 57.7 µM), without a hit: at the highest dose activity change, negative = decrease; 280,000 compounds, 0.93% hits; AID 1463; note: potency is the fitted concentration of half-maximal effect; nearly all actives have a fitted effect of over 55% in size
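Human tau K18 P301L (15 uM unlabeled, 0.24 uM Alexa 594-labeled) in 100 mM sodium acetate pH 7 with 20 uM heparin, 6 hr at 37 C. ThT 30 uM added, 1 hr ambient; Alexa 594 FP and total fluorescence read at 555/632 nm.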
Active calls of the source: *; u = inconclusive; x = no result given; [ ] = dose if it differs, or a comment. Only some compounds are listed: those with a hit (about 4.6% of all), similar ones and a draw of the others. Unless noted, calls come from the whole dose curve; as a rule, active = well fitted curve in the direction sought with a large enough effect; inconclusive = small, poorly fitted or top-dose-only effect, or another doubt; inactive = no such curve, though single readings can be large; an effect the other way counts as inactive or inconclusive. Unless noted, % is set by controls: 0 for no effect and ±100 for the full control effect.

SMILES	TexasRed fluor	Tau fibril FP	Tau ThT inhib	PNC assembly inh	TRb-SRC2 inh	Tau fluor cs
COc1ccc(NC(=O)CN(C)S(=O)(=O)c2ccc3[nH]c4c(c3c2)CCCC4)cc1OC	0%	15%	-15%	x	0%	u
Oc1ccc(-c2nc3ncccn3c2Nc2ccc3c(c2)OCCO3)cc1	-8%	12%	u	7	-3%	25µM*[quencher]
NC(=O)c1cc(N)ccc1N1CCCC1	45µM*[fluorescent]	u	u	9	40µM*	-20%
CC(C)(C)C(=O)N1CCN(c2ccc([N+](=O)[O-])c(NCc3cccnc3)c2)CC1	-1%	1%	u	x	6%	4%
NS(=O)(=O)c1ccc(Nc2ccc([N+](=O)[O-])c3nonc23)cc1	-2%	-11%	16µM*	x	4%	-22%
CCCOc1ccc(C2NC(=O)NC2=O)cc1 (stereo not drawn)	-1%	u	-6%	-28	-3%	-8%
CCC1(CC)NC(=S)N(Nc2ccccc2)C1=O	-2%	3%	-8%	24	-2%	-8%
COc1ccc(/C=C(\C#N)C(=O)OCC(=O)Nc2ccc(-c3nc4ccc(C)cc4s3)cc2)cc1	-1%	-5%	u	x	-3%	-22%
O=[N+]([O-])c1ccc(S(=O)(=O)Nc2ccc(-c3csc(-c4ccccc4)n3)cc2)cc1	0%	-7%	u	u	11%	8.9µM*[quencher]
COc1ccccc1C(=O)Nc1nc(-c2ccc3c(c2)OCCO3)cs1	-2%	-27%	-18%	x	6%	u
CC(C)NCC(O)COC1CCC(C(C)(C)C)CC1 (stereo not drawn)	-1%	-3%	-6%	x	1%	-9%
N#Cc1cc2c(nc1SCC(=O)Nc1nccs1)CCCCC2	-3%	0%	u	u	-5%	-8%
C=CCSC1=N/C(=C\C=C\c2ccco2)C(=O)S1	u	u	13µM*	24	-4%	u
C=CCn1c(C)cc(C(=O)COC(=O)c2ccc3c(c2)NC(=O)CS3)c1C	0%	u	u	-81*	-1%	-20%
CCCSc1nnc(NC(=O)c2sc3nc(-c4cccs4)ccc3c2N)s1	-10%	-4%	7.9µM*	-10	-1%	u
Nc1c(N2CCCCC2)c(=O)[nH]c(=O)n1-c1ccccc1	0%	-5%	-2%	-84*	3%	5%
O=C(CSc1ccc(-c2ccccn2)nn1)c1ccc([N+](=O)[O-])cc1	-9%	2%	16µM*	x	-3%	-28%
CC(=O)[C@@]1(O)[C@H](O)CC2C3CCC4CC(O)CC[C@]4(C)C3CC[C@@]21C (stereo partly drawn)	-1%	1%	-14%	x	-12%	-13%
CCN(C(=O)COc1cccc2cccnc12)C1CCS(=O)(=O)C1 (stereo not drawn)	1%	u	25µM*	x	4%	-28%
COC(=O)C1=C(C(=O)OC)C(c2cc(Cl)ccc2O)c2sc(=O)[nH]c2S1 (stereo not drawn)	-4%	-13%	25µM*	19	-4%	u
O=C(CCc1nc2ccccc2[nH]1)NC1CCCCC1	-3%	10%	0%	58	-1%	2%
O=S(=O)(O)c1ccc(N=Nc2c(O)ccc3cc(S(=O)(=O)O)ccc23)cc1	u	x	x	x	17%[201 µM]	x
O=C(N/N=C/c1c[nH]c2ccccc12)c1sc2ccccc2c1Cl	-7%	-3%	u	u	6%	8.9µM*[quencher]
COc1cc(/C=N/N2C(C)CCCC2C)cc(Br)c1O (stereo not drawn)	2%	1%	-14%	x	0%	-14%
COC(=O)\C(C(C)=O)=C(/C=C/C=C/C=C/N(C)C)N(C)C	9%	u	16µM*	38	-15%	-24%
SMILES	TexasRed fluor	Tau fibril FP	Tau ThT inhib	PNC assembly inh	TRb-SRC2 inh	Tau fluor cs
CCCCOc1ccccc1NC(=O)Cn1c(-c2nonc2N)nc2ccccc21	1%	-1%	9%	-95*	-4%	-4%
C/C(=N\Nc1ccc(C(=O)O)cc1)c1ccc2c(c1)Nc1ccccc1S2	-5%	-10%	3.5µM*	x	-8%	13µM*[quencher]
COCc1cc(C)nc(N2CCCCC2)c1C#N	-6%	3%	7%	12	-8%	5%
C(=C\c1ccccc1)/CNCC1CCCO1 (stereo not drawn)	0%	5%	3%	x	-5%	2%
O=C(NCc1csc(-c2cccs2)n1)Nc1cccc(Cl)c1	0%	u	-13%	x	5%	-29%
CC1=NOC(=O)/C1=C/c1ccc(-c2ccc(Cl)cc2)o1	-8%	-8%	18µM*	-29	2%	u
C/C(=N\NC(=O)c1nc2ccccn2c1C)c1cc2ccccc2o1	0%	4%	u	x	10%	-1%
COc1ccc(C(=O)N[C@H](C(=O)Nc2ccc(OC)nc2)C(C)C)cc1	1%	-1%	-9%	-112*	6%	-7%
COc1ccc(C(=O)NCc2nc3ccccc3[nH]2)cc1OC	1%	1%	-1%	-4	-21%	9%
CCOc1cc(C)c(Cl)cc1S(=O)(=O)n1cnc2ccccc21	3%	2%	7%	-107*	10%	-13%
Cc1ccc2c(c1)C(Cc1ccccc1F)C(=O)N2 (stereo not drawn)	3%	1%	-10%	x	-3%	-8%
O=C(Nc1ccc(N2CCN(c3ccc(C(F)(F)F)cn3)CC2)nc1)c1cccs1	-1%	-3%	u	x	3%	u
CCOc1cccc(CNc2ccc(O)cc2)c1OCc1ccc(Cl)cc1Cl	4%	28µM*	28µM*	9	25µM*	u
O=C1CCCC(O)=C1N=Nc1ccc2c(c1)OCO2	-21%	3%	u	-16	7%	-15%
O=C(NCCc1ccncc1)Nc1ccc(Cl)c(Cl)c1	0%	-4%	4%	x	-4%	-11%
CCOc1c(Nc2ccccc2O)c(=O)c1=O	-2%	1%	-2%	x	3%	1%
CC1(C)CC(Nc2ccc(C(F)(F)F)cc2[N+](=O)[O-])CC(C)(C)N1	3%	6%	-4%	x	0%	4%
NC(=O)NCCN1CCN(c2ncc(C(F)(F)F)cc2Cl)CC1	-1%	-2%	-2%	x	6%	1%
